Shown are actives, neighbours in structure and some others; about 3.4% of the full set was active somewhere.
MITF primary: blocks human microphthalmia-associated transcription factor; O75030; AlphaScreen MITF homodimerization, bead proximity signal; inhibition, % at 2.6 µM; 0.91% of 650,000 active; AID 1259374; in the data active = inhibition above about 50%
GPR151 ag: activates the human receptor GPR151. Q8TDV0. PathHunter beta-arrestin GPR151 cells, luminescence. activation, % at 11.2 µM. 1% of 650,000 active. AID 1508602; in the data active = activation above about 4.9%
FBW7 activator: human FBW7 E3 ligase activation, primary screen; 0.13% of 650,000 active; AID 1259310; normalized activity (activation), % at 26.1 µM; AlphaScreen FBW7–phospho-cyclin E peptide binding, activator screen; in the data active = normalized activity above about 1.9%;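 note: purified mutant Fbw7 with reduced substrate affinity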
TEAD-YAP inh: TEAD-YAP interaction inhibition | HEK-TIYL cells, TEAD-Gal4/YAP UAS-luciferase luminescence | inhibition, % at 9.12 µM | 1.4% of 640,000 active; in the data active = inhibition above about 32%
GPR151 confirm: confirmation of human GPR151 activators; shares compounds with GPR151 ag; GPR151 PathHunter beta-arrestin cells, luminescence, 90 min; % of EA-reagent control over plate median; activation, % at 11.2 µM; 6,700 tested, under 10 active;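 active = mean percent activation across replicates above the confirmation screen cutoff of 4.91%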
GPR119 ag: GPR119 activation, counter-screen for GPR151 activators; AID 1508611; activation, % at 11.2 µM; 0.3% of 6,700 active; shares compounds with GPR151 ag; GPR119 PathHunter beta-arrestin cells, luminescence, 90 min; 0 = compound-well median, 100 = enzyme-acceptor control;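 active = mean percent activation in the counterscreen above 29.09%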;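 note: counterscreen on off-target GPR119 to flag nonselective hits from the GPR151 activator screen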
Target sequence (Q8TDV5 whole entry, looked up): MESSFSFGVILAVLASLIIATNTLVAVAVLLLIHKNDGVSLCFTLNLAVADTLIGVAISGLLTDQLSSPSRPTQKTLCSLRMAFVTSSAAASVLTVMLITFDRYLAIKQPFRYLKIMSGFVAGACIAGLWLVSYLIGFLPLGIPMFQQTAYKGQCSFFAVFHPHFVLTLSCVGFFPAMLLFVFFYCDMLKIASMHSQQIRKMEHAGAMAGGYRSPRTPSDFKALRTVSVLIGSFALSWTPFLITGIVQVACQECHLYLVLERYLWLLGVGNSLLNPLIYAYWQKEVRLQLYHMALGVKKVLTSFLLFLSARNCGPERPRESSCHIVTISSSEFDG
Each line names hits and unclear results; the compound was inactive in the other large screens (follow-up assays come after a bar, where shown); ! = repeats disagree.

Cc1ccc(NC(=O)C2CC3CCCN3C23C(=O)N(C)c2ccccc23)cc1C (stereo unspecified)	none
COC(=O)c1cc(OC)c(OC)cc1NC(=O)CCN1C(=O)c2ccccc2C1=O	GPR151 ag 5.9 | GPR151 confirm inactive | GPR119 ag inactive
O=C(c1cc2ccccc2oc1=O)N(Cc1cccs1)C1CCCC1	none
Cc1ccc2nc(-c3ccccn3)cc(C(=O)Nc3ccc([N+](=O)[O-])cn3)c2c1	GPR151 ag 15 | GPR151 confirm inactive | GPR119 ag inactive
Cc1ccc(S(=O)(=O)N2CCCCC2CC(=O)Nc2nccs2)cc1 (stereo unspecified)	none
CCOC(=O)C1=C(O)/C(=C/c2ccc(O)c(OC)c2)SC1=Nc1ccc(C)cc1	none
O=C(CN1C(=O)CC(c2ccco2)Sc2ccccc21)Nc1ccc(F)cc1F (stereo unspecified)	GPR151 ag 7.5 | GPR151 confirm inactive | GPR119 ag inactive
Cc1ccc(NC(=O)C(=O)NCC2CCCN2S(=O)(=O)c2cccs2)cc1C (stereo unspecified)	none
COc1ccc(-c2cc(C(F)(F)F)n3nc(C(=O)NCCc4ccccc4)cc3n2)cc1	GPR151 ag 12.7 | GPR151 confirm inactive | GPR119 ag inactive
COc1ccc(CCNC(=O)COc2cccc3ccc(N4CCCC4)nc23)cc1OC	none
Cc1ccc(-c2cc(C(F)(F)F)n3nc(C(=O)NN4CCOCC4)cc3n2)cc1C	GPR151 ag 5.3 | GPR151 confirm inactive | GPR119 ag inactive
NC(=O)c1cc(Cc2ccccc2)sc1NC(=O)c1ccc(Cl)s1	none
COc1ccc(/C=C2/SC(=Nc3ccc(O)cc3)NC2=O)cc1	GPR151 ag 5.0 | GPR151 confirm inactive | GPR119 ag inactive
CN1CCN(C(=O)c2nc3nc(-c4cccs4)cc(C(F)(F)F)n3n2)CC1	none
CCn1ccnc1CNC(=O)CC1C(=O)NCCN1C/C=C/c1ccccc1 (stereo unspecified)	none
C#CCOc1cc(OC)c(OC)c(OC)c1	GPR151 ag 5.6 | GPR151 confirm inactive | GPR119 ag inactive
COc1cccc(OC/C(O)=C(\C#N)c2nc3ccccc3[nH]2)c1	GPR151 ag 5.2 | GPR151 confirm inactive | GPR119 ag inactive
O=C(CSc1nnc(-c2cccnc2)o1)c1cc2ccccc2oc1=O	GPR151 ag 6.2 | GPR151 confirm inactive | GPR119 ag inactive
NC(=O)c1ccccc1NC(=O)/C=C/c1ccc(Cl)cc1	none
CC(C)C(C)/C=C/[C@@H](C)[C@H]1CC[C@H]2/C(=C/C=C3\C[C@@H](O)CC[C@@H]3C)CCC[C@]12C (stereo partly specified)	none
O=C(C[n+]1ccccc1)Nc1ccccc1C(=O)O	GPR151 ag 7.5 | GPR151 confirm inactive | GPR119 ag inactive
CC1=Nc2c(N=Nc3ccccc3)c(N)nn2C(=O)C1	none
O=C(NC1CC1)c1cccc(Nc2ccc(-n3ccnc3)cc2)c1	GPR151 ag 6.2 | GPR151 confirm inactive | GPR119 ag inactive
COc1cc(NC(=O)c2nn3c(c2Cl)NC(c2ccccc2)CC3C(F)(F)F)cc([N+](=O)[O-])c1 (stereo unspecified)	none
c1ccc(CCNc2ncnc3ccccc23)cc1	none
COc1ccc(NC(=S)NC(=O)C23CC4CC(CC(C4)C2)C3)cc1	none
O=C(/C=C/c1ccc(F)cc1)Nc1ccc([N+](=O)[O-])cc1Br	none
COCCNC(=O)[C@@H]1C[C@H](NCc2ccccc2)CN1Cc1ccccc1Cl	GPR151 ag 8.5 | GPR151 confirm inactive | GPR119 ag inactive
CC(C)c1ccc(C(O)Cc2nc3ccccc3n2C)cc1 (stereo unspecified)	none
CC(Oc1ccccc1)C(=O)Nc1ccccc1O (stereo unspecified)	GPR151 ag 5.3 | GPR151 confirm inactive | GPR119 ag inactive
Cc1ccc(N2C(=O)CC(Sc3ccc(F)cc3)C2=O)cc1 (stereo unspecified)	none
O=C(Nc1ccc(N2CCOCC2)cc1)c1cccc(-n2ncc3c2CCNC3)c1	none
CC1CCCN(CCCNC(=O)c2ccc3c(c2)NC(=O)C(N2CCOCC2)S3)C1 (stereo unspecified)	GPR151 ag 6.2 | GPR151 confirm inactive | GPR119 ag inactive
Cc1cc2oc(C(=O)NCCc3ccc(S(N)(=O)=O)cc3)c(C)c2cc1C	GPR151 ag 10.0 | GPR151 confirm inactive | GPR119 ag inactive
CCCCCCOc1ccc(/C=N/n2cnnc2)cc1	GPR151 ag 6.8 | GPR151 confirm inactive | GPR119 ag inactive
CCOC(=O)CSc1nnc2c3c(C)c(C)sc3ncn12	GPR151 ag 5.8 | GPR151 confirm inactive | GPR119 ag inactive
CC(=O)O[C@]1(C(C)=O)CC[C@H]2[C@@H]3C=C(Cl)C4=CC(=O)CC[C@]4(C)[C@H]3CC[C@@]21C	GPR151 ag 5.2 (no result: TEAD-YAP inh) | GPR151 confirm inactive | GPR119 ag inactive
CCN1CCN(Cc2nc(N)nc(Nc3ccccc3)n2)CC1	GPR151 ag 6.1 | GPR151 confirm inactive | GPR119 ag inactive
CO[C@@H]1COC(=O)[C@H](COCc2ccccc2)NC(=O)C/C=C/[C@@H](C)[C@H](OC)COC(=O)[C@H](C)NC(=O)C/C=C/C1C (stereo partly specified)	GPR151 ag 4.9 (no result: TEAD-YAP inh) | GPR151 confirm inactive | GPR119 ag inactive
COc1cc([N+](=O)[O-])ccc1NC(=O)c1oc(=O)c2ccccc2c1-c1ccc(C)cc1	GPR151 ag 5.7 | GPR151 confirm inactive | GPR119 ag inactive
COc1cc(C(=O)/C=C/Nc2cccc(F)c2)cc(OC)c1OC	none
COC(=O)c1c(OCCCc2cccnc2)cc(=O)n2c1CCN(CC1CC1)CC2	none
Cc1cc(C)c(-n2c(O)c(/C=C3\C=CC=N3)c(=O)[nH]c2=O)c(C)c1	GPR151 ag 7.3, TEAD-YAP inh 46 | GPR151 confirm inactive | GPR119 ag inactive
COc1ccc(N2CC(NC(=O)Nc3ccccc3C(N)=O)CC2=O)cc1OC (stereo unspecified)	GPR151 ag 5.4 | GPR151 confirm inactive | GPR119 ag inactive
CCN1CCN(C(C)C(=O)Nc2ncc(C)s2)CC1 (stereo unspecified)	GPR151 ag 7.0 | GPR151 confirm inactive | GPR119 ag inactive
Cc1c(C(=O)NC(=S)Nc2ncccc2O)cccc1[N+](=O)[O-]	GPR151 ag 5.4 | GPR151 confirm inactive | GPR119 ag inactive
c1ccc(CNc2nc(Nc3ccc(N4CCOCC4)cc3)nc3c2ncn3-c2ccsc2)cc1	none
C(=N\n1cnnc1)/c1ccc2c(c1)OCCO2	GPR151 ag 12 | GPR151 confirm inactive | GPR119 ag inactive
COc1cc(-c2cc(C(N)=O)on2)ccc1OCc1ccccc1	none
O=C(O)c1ccccc1-c1ccccc1C(=O)Nc1ccccc1	none
CCc1nn(CC(=O)OC(C)C)c(=O)c2cc3oc(C)cc3n12	GPR151 ag 5.4 | GPR151 confirm inactive | GPR119 ag inactive
COCc1ccc(CN2CCCC(N(C)CCc3ccccc3)C2)o1 (stereo unspecified)	GPR151 ag 5.1 | GPR151 confirm inactive | GPR119 ag inactive
O=C1CN(Cc2ccccc2)CC(=O)N1	none
COc1ccc(S(=O)(=O)NCC2CCCN(Cc3ccon3)C2)cc1 (stereo unspecified)	none
COc1ccc(S(=O)(=O)Nc2cccnc2)cc1I	GPR151 ag 5.1 | GPR151 confirm inactive | GPR119 ag inactive
CC(C)(C)c1nnc(Nc2ccccc2Cl)[nH]c1=O	none
C=CC1=C(C)c2cc3[n-]c(cc4nc(cc5[n-]c(cc1n2)c(C)c5CCC(=O)O)C(CCC(=O)O)=C4C)c(C)c3C=C.[Zn+2]	none (no result: TEAD-YAP inh)
CCc1nn(CC(=O)Nc2ccc(Cl)cc2F)c(=N)s1	none
Cn1cc(-c2ccccc2NC(=O)c2ccccc2Cl)cn1	none
CCN1C(=O)/C(=C2\C=Cc3ccccc3N2CC)SC1=S	none
